According to ChEMBL document CHEMBL3988442, “University of Dundee, Small-Polar-MMV Screening Library” (2021):
About 960 (1.5%) of roughly 66,000 compounds showed an effect of 50% or more. The sample as a whole holds a higher share of strong results than the screen did.

Tested on: Trypanosoma brucei
Experiment: Trypanosoma brucei 72 hour study
Type: functional, organism-based
Parameters: scale not given: in the data most compounds retested in dose-response had high values

C1CCC(CNC2CCCN(Cc3noc(C4CC4)n3)C2)CC1 (stereo not given)
Percent Effect (30.3 µM, […]): 78.83%

Fc1cccc(N2CCCC3(CN(Cc4nccs4)CCO3)C2)c1.O=C(O)C(F)(F)F.O=C(O)C(F)(F)F (stereo not given)
Percent Effect (30.3 µM, […]): 9.59%

CN1CCC(NC(=O)Cc2csc(C(C)(C)C)n2)CC1
Percent Effect (30.3 µM, […]): 4.768%

COc1cc(N2CCO[C@H]3[C@@H](Oc4cccnc4)CC[C@@H]32)ncn1.O=C(O)C(F)(F)F.O=C(O)C(F)(F)F
Percent Effect (30 µM, 30.03 µM): -15.67%

COCCNC(=O)[C@H]1CN(Cc2csc(C)n2)C[C@H]2OCC[C@@H]12.O=C(O)C(F)(F)F.O=C(O)C(F)(F)F
Percent Effect (30 µM, 30.03 µM): -11.19%

Cc1cccc(CN2CC3(CCN(Cc4ccoc4)CC3)OCC2=O)n1.O=C(O)C(F)(F)F.O=C(O)C(F)(F)F
Percent Effect (30.3 µM, […]): -93.34%

CN1CCN(Cc2ccncc2)C(=O)C12CCN(Cc1ccsc1)CC2.O=C(O)C(F)(F)F.O=C(O)C(F)(F)F.O=C(O)C(F)(F)F
Percent Effect (30.3 µM, […]): -53.7%

CSCC[C@@H](CO)Nc1ccc(-c2nc(C3CC3)no2)cn1
Percent Effect (30.3 µM, […]): 19.73%

COc1cc(C2Nc3cc(Cl)ccc3C3=NCCN32)cc(OC)c1OC (stereo not given)
Percent Effect (30.3 µM, […]): 19.53%

CCS(=O)(=O)c1ccccc1N1CCC(NC2CCCC2)CC1
Percent Effect (30.3 µM, […]): 22.61%

O=C(O)C(F)(F)F.O=C(O)C(F)(F)F.O=C(O)CN1CCCC2(CCN2Cc2cccc(F)c2)C1 (stereo not given)
Percent Effect (30.3 µM, […]): -49.81%

Cc1nc(Cc2ccc(F)cc2)cc(C2COCCN2)n1.Cl (stereo not given)
Percent Effect (30.3 µM, […]): 101%

Cc1cccc(S(=O)(=O)N2CC[C@H]3CO[C@H](CN(C)C)[C@H]3C2)c1.O=C(O)C(F)(F)F
Percent Effect (30 µM, 30.03 µM): 25.11%

CCN1C(=O)CC[C@]12CC[C@@H](NC(=O)c1ccncc1F)CC2.O=C(O)C(F)(F)F
Percent Effect (30.3 µM, […]): 5.821%

CCNC(=O)N1CC(c2nc(Cc3ccccc3)no2)C1
Percent Effect (30.3 µM, […]): 0.6321%

O=C(O)C(F)(F)F.O=C(O)C(F)(F)F.O=C(c1ccncc1)N1CC2(CCNCC2)c2cc(Cl)ccc21
Percent Effect (30.3 µM, […]): -51.23%

Cc1ccc(CNC2CCCc3c2cnn3Cc2ccccc2)s1.Cl (stereo not given)
Percent Effect (30.3 µM, […]): 15.28%

Cc1cccc(CN2CCC3(CC2)NC(=O)C[C@H]3c2cnn(C)c2)n1.O=C(O)C(F)(F)F
Percent Effect (30.3 µM, […]): -5.843%

COc1ccc(Cn2c(C3CCNCC3)cc3cccnc32)cc1.Cl
Percent Effect (30.3 µM, […]): 99.58%

CN1CCC(CCc2ccnc(NC(=O)c3ccccn3)c2)CC1
Percent Effect (30.3 µM, […]): 24.76%

COC1CCN(C(=O)Cc2csc(-c3ncccn3)n2)CC1
Percent Effect (30 µM, 30.03 µM): 9.896%

CCCN(CCC)c1ncc(S(=O)(=O)c2ccccc2)c(N)n1
Percent Effect (30.3 µM, […]): 81.44%

CC(C)C1CN(c2cccc(C#N)n2)CCCN1Cc1ccc(F)cc1 (stereo not given)
Percent Effect (30.3 µM, […]): 99.78%

CCCn1c(=O)n(CCC(=O)N(C)Cc2ccc(C)o2)c2ccccc21
Percent Effect (30 µM, 30.03 µM): -21.38%

Cn1ccc(CN2CCC3(CCCN3CC3CC3)CC2)n1.O=C(O)C(F)(F)F.O=C(O)C(F)(F)F
Percent Effect (30.3 µM, […]): -89.65%
